Five molecules from PubChem BioAssay (EPA / NIEHS) can be followed below.

Where “and” joins values, the source holds several entries; their conditions need not be identical. Identical values can stand only once. Some compounds were tested as several samples or in several runs, with calls that do not always agree. Calls of active or inactive are those of the source. How the source made its calls: active means hit-call score of the fitted dose curve at least 0.9, where 1 is the maximum; inactive means score below 0.9.

Settings in all cases: mRNA level, 48 h; actives raise or lower the signal
Read-out in experiment [1]: Interleukin 6 Receptor (IL6R), IL6R (gene 3570)
Briefly: LTEA_HepaRG_IL6R: Life Technologies and Expression Analysis (LTEA) Assay for Interleukin 6 Receptor (IL6R) using HepaRG (AID 2283510).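 On AC50: differentiated human HepaRG liver cells in serum-free induction medium; TaqMan qRT-PCR signal normalized to ACTB GAPDH and POLR2A housekeeping genes.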 In outline: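 Concentration-response in human liver HepaRG cells: eight concentrations from 100 uM downward by half-logs, 48 h exposure, 0.5% DMSO vehicle. IL6R mRNA change measured by qRT-PCR and fitted in both directions relative to vehicle.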

Read-out in experiment [2]: Potassium channel subfamily K member 1 (KCNK1), KCNK1 (gene 3775)
Briefly: LTEA_HepaRG_KCNK1: Life Technologies and Expression Analysis (LTEA) Assay for Potassium channel subfamily K member 1 (KCNK1) using HepaRG (AID 2283511). In outline: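 Gain or loss of KCNK1 mRNA is the read-out, quantified by qRT-PCR against three housekeeping genes after 48 h chemical treatment of human HepaRG liver cells. Concentrations ran from 100 uM downward in half-log steps, vehicle 0.5% DMSO.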

Read-out in experiment [3]: Keratin 19 (KRT19), KRT19 (gene 3880)
Briefly: LTEA_HepaRG_KRT19: Life Technologies and Expression Analysis (LTEA) Assay for Keratin 19 (KRT19) using HepaRG (AID 2283512). The method in brief:
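Readout is qRT-PCR of KRT19 mRNA, normalized to ACTB, GAPDH and POLR2A, from HepaRG cells treated 48 h with eight-point half-log dilutions topping at 100 uM. Activity in either direction is scored relative to 0.5% DMSO vehicle.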

Read-out in experiment [4]: Lipase C (LIPC), LIPC (gene 3990)
Briefly: LTEA_HepaRG_LIPC: Life Technologies and Expression Analysis (LTEA) Assay for Lipase C (LIPC) using HepaRG (AID 2283514). The method in brief:
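Read-out is LIPC transcript level by TaqMan qRT-PCR, normalized to three housekeeping genes, after 48 h chemical treatment of human HepaRG liver cells. Curves span eight concentrations topping at 100 uM; activity in either direction scored relative to 0.5% DMSO.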

Read-out in experiment [5]: Lipoprotein lipase (LPL), LPL (gene 4023)
Briefly: LTEA_HepaRG_LPL: Life Technologies and Expression Analysis (LTEA) Assay for Lipoprotein lipase (LPL) using HepaRG (AID 2283515). The method in brief:
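Read-out is LPL transcript level by qRT-PCR, normalized to three housekeeping genes and fitted bidirectionally against the DMSO control. Human HepaRG cells received chemicals for 48 h at up to 100 uM.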

Read-out in experiment [6]: MicroRNA 122 (MIR122), gene 406906
Briefly: LTEA_HepaRG_MIR122: Life Technologies and Expression Analysis (LTEA) Assay for MicroRNA 122 (MIR122) using HepaRG (AID 2283516). Further: the transcript read is the microRNA miR-122. In outline: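 HepaRG, 48 h exposure, 8-pt half-log from 100 uM, 0.5% DMSO; TaqMan qRT-PCR; bidirectional fit vs DMSO.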

Read-out in experiment [7]: matrix metalloproteinase-10 (MMP10), MMP10 (gene 4319)
Briefly: LTEA_HepaRG_MMP10: Life Technologies and Expression Analysis (LTEA) Assay for matrix metalloproteinase-10 (MMP10) using HepaRG (AID 2283517). In outline:
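Gain or loss of MMP10 mRNA is fitted relative to the 0.5% DMSO vehicle. The human hepatic line HepaRG receives a 48-hour serum-free exposure, in duplicate, with a maximum concentration of 100 uM.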

Read-out in experiment [8]: MYC, MYC (gene 4609)
Briefly: LTEA_HepaRG_MYC: Life Technologies and Expression Analysis (LTEA) Assay for MYC using HepaRG (AID 2283518). In outline:
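Expression changes were scored by TaqMan qRT-PCR with ACTB, GAPDH and POLR2A normalization. Cultures in serum-free induction medium received duplicate 8-point concentration series, highest 100 uM, for 48 h; DMSO (0.5%) served as baseline.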

Read-out in experiment [9]: matrix metalloproteinase-3 (MMP3), MMP3 (gene 4314)
Briefly: LTEA_HepaRG_MMP3: Life Technologies and Expression Analysis (LTEA) Assay for matrix metalloproteinase-3 (MMP3) using HepaRG (AID 2283519). In outline: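 HepaRG, human; 48 h dosing, 8 conc. (max 100 uM, half-log), duplicate, 0.5% DMSO. Readout: MMP3 transcript by Fluidigm TaqMan qRT-PCR, ACTB/GAPDH/POLR2A-normalised. Gain or loss fitted vs DMSO.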

Read-out in experiment [10]: Nuclear factor NF-kappa-B p105 subunit (Homo sapiens) (UniProt P19838)
Briefly: LTEA_HepaRG_NFKB1: Life Technologies and Expression Analysis (LTEA) Assay for Nuclear Factor Kappa B Subunit 1 (NFKB1) using HepaRG (AID 2283521).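 Further: differentiated human HepaRG liver cells in serum-free induction medium.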 In outline: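 NFKB1 transcript was measured by TaqMan qRT-PCR on Fluidigm arrays, normalised to three housekeeping genes and fitted in both directions against 0.5% DMSO. HepaRG cells were dosed in duplicate for 48 h in serum-free induction medium, eight half-log steps from 100 uM.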

Read-out in experiment [11]: Protein phosphatase 2A (PPP2R4), PTPA (gene 5524)
Briefly: LTEA_HepaRG_PPP2R4: Life Technologies and Expression Analysis (LTEA) Assay for Protein phosphatase 2A (PPP2R4) using HepaRG (AID 2283522). In outline: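 Gene-expression endpoint in HepaRG hepatic cells: 48 h treatment across eight half-log concentrations up to 100 uM in 0.5% DMSO. PPP2R4 mRNA by qRT-PCR, normalized to three endogenous control genes.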

Read-out in experiment [12]: Phosphatase and tensin (PTEN), PTEN (gene 5728)
Briefly: LTEA_HepaRG_PTEN: Life Technologies and Expression Analysis (LTEA) Assay for Phosphatase and tensin (PTEN) using HepaRG (AID 2283523). In outline:
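Read-out is PTEN transcript level by multiplexed TaqMan qRT-PCR after 48 h chemical treatment of human HepaRG cultures in serum-free induction medium. Concentrations spanned 100 uM downward in half-log steps, 0.5% DMSO throughout; activity fitted in both directions against vehicle.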

Read-out in experiment [13]: solute carrier (SLC22A1), SLC22A1 (gene 6580)
Briefly: LTEA_HepaRG_SLC22A1: Life Technologies and Expression Analysis (LTEA) Assay for solute carrier (SLC22A1) using HepaRG (AID 2283524).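 On AC50: differentiated human HepaRG liver cells in serum-free induction medium.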 In outline:
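HepaRG (human liver line), 48 h dosing in serum-free induction medium; 8 conc., half-log down from 100 uM, 0.5% DMSO vehicle, duplicates. Endpoint: SLC22A1 mRNA, qRT-PCR, housekeeping-normalized; gain/loss fit vs DMSO.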

Read-out in experiment [14]: NAD(P)H dehydrogenase [quinone] 1 (NQO1), NQO1 (gene 1728)
Briefly: LTEA_HepaRG_NQO1: Life Technologies and Expression Analysis (LTEA) Assay for NAD(P)H dehydrogenase [quinone] 1 (NQO1) using HepaRG (AID 2283526). In outline: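 Human HepaRG hepatic cells received chemicals for 48 h in serum-free induction medium with 0.5% DMSO, up to 100 uM. Expression was assessed by TaqMan qRT-PCR against housekeeping controls and fitted bidirectionally against DMSO.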

Read-out in experiment [15]: Nuclear factor erythroid 2-related factor 2 (Homo sapiens) (UniProt Q16236)
Briefly: LTEA_HepaRG_NFE2L2: Life Technologies and Expression Analysis (LTEA) Assay for Nuclear factor erythroid 2-related factor 2 (NFE2L2) Transcription Factor using HepaRG (AID 2283527). In outline: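 Transcript level of NFE2L2 is the read-out, measured by microfluidic TaqMan qRT-PCR and normalized to three housekeeping genes. Human HepaRG cultures received test chemical for 48 h at up to 100 uM in half-log steps. Gain or loss of signal is fitted relative to 0.5% DMSO.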

Read-out in experiment [16]: succinate dehydrogenase complex iron sulfur subunit B (SDHB), SDHB (gene 6390)
Briefly: LTEA_HepaRG_SDHB: Life Technologies and Expression Analysis (LTEA) Assay for succinate dehydrogenase complex iron sulfur subunit B (SDHB) using HepaRG (AID 2283528). In outline:
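SDHB transcript level read by TaqMan qRT-PCR, housekeeping-normalised (ACTB, GAPDH, POLR2A), after 48 h chemical treatment of plated HepaRG cells; eight concentrations top 100 uM, half-log steps, 0.5% DMSO, duplicates; fitted both directions against DMSO.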

Read-out in experiment [17]: Signal transducer and activator of transcription 3 (Homo sapiens) (UniProt P40763)
Briefly: LTEA_HepaRG_STAT3: Life Technologies and Expression Analysis (LTEA) Assay for Signal transducer and activator of transcription (STAT3) using HepaRG (AID 2283529). In outline: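 Read-out is STAT3 mRNA level by qRT-PCR, normalized to three housekeeping genes, in human HepaRG liver cells treated for 48 h. Concentrations ran from 100 uM downward in half-log steps; curves were fitted for gain or loss relative to 0.5% DMSO.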

Read-out in experiment [18]: JUN Transcription Factor, JUN (gene 3725)
Briefly: LTEA_HepaRG_JUN: Life Technologies and Expression Analysis (LTEA) Assay for JUN Transcription Factor using HepaRG (AID 2283513). The method in brief: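 Human HepaRG liver cells receive test chemicals in 0.5% DMSO for 48 h across an eight-point range topping at 100 uM. Expression changes in JUN are scored in both directions against the DMSO vehicle.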

Read-out in experiment [19]: Pyruvate Dehydrogenase Kinase 4 (PDK4), PDK4 (gene 5166)
Briefly: LTEA_HepaRG_PDK4: Life Technologies and Expression Analysis (LTEA) Assay for Pyruvate Dehydrogenase Kinase 4 (PDK4) using HepaRG (AID 2283525). The method in brief: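 In this multiplexed human HepaRG expression assay, cells are treated 48 h with test chemicals across an eight-point range starting at 100 uM. PDK4 mRNA changes, normalized to ACTB/GAPDH/POLR2A, are fitted in both directions relative to vehicle.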

Chain of Nuclear factor NF-kappa-B p105 subunit (Homo sapiens) (P19838 whole entry, looked up): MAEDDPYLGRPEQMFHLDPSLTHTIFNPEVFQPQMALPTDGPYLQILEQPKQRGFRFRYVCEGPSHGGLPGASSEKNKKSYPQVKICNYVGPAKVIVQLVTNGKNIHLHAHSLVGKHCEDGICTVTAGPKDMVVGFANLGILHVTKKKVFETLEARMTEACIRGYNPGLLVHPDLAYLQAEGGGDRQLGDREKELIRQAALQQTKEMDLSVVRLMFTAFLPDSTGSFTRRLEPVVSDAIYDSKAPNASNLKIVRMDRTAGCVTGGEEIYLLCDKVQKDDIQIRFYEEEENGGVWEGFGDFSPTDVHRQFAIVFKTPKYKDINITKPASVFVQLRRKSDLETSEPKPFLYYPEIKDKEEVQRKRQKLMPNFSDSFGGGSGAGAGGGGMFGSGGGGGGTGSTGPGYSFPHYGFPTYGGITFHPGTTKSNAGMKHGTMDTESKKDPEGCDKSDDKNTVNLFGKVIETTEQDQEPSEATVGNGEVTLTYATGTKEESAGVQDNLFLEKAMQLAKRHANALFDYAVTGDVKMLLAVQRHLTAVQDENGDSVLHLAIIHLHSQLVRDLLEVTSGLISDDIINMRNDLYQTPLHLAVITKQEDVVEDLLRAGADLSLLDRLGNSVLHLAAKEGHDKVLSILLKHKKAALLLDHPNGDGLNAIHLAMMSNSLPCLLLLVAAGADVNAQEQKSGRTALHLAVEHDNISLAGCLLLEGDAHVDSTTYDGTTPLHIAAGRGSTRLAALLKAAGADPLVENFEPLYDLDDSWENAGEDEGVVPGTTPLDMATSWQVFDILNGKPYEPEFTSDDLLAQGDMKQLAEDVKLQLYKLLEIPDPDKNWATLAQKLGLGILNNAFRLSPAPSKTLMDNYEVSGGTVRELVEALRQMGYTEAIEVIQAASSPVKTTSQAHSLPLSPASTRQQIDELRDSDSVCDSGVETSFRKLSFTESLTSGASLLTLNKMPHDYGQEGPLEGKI
Chain of Signal transducer and activator of transcription 3 (Homo sapiens) (P40763 whole entry, looked up): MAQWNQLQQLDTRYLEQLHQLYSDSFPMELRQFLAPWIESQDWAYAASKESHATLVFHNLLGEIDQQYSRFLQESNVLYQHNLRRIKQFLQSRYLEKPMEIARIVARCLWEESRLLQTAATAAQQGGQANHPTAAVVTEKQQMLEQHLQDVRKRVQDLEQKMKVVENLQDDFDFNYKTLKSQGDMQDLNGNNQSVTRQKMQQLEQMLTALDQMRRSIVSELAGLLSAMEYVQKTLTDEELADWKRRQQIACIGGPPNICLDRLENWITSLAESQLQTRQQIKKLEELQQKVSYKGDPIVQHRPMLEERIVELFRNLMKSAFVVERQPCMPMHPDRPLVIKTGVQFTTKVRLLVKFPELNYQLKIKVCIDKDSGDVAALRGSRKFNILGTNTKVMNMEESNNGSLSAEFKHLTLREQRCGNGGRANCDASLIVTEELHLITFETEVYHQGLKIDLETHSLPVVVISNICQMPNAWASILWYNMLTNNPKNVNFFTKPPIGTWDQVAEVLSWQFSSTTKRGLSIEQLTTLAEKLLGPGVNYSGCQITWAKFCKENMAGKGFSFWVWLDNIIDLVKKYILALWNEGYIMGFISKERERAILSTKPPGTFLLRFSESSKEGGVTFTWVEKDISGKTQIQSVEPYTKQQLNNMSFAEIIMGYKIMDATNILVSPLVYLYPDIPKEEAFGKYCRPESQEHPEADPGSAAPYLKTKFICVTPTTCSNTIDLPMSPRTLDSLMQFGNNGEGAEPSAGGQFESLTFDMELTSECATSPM
Chain of Nuclear factor erythroid 2-related factor 2 (Homo sapiens) (Q16236 whole entry, looked up): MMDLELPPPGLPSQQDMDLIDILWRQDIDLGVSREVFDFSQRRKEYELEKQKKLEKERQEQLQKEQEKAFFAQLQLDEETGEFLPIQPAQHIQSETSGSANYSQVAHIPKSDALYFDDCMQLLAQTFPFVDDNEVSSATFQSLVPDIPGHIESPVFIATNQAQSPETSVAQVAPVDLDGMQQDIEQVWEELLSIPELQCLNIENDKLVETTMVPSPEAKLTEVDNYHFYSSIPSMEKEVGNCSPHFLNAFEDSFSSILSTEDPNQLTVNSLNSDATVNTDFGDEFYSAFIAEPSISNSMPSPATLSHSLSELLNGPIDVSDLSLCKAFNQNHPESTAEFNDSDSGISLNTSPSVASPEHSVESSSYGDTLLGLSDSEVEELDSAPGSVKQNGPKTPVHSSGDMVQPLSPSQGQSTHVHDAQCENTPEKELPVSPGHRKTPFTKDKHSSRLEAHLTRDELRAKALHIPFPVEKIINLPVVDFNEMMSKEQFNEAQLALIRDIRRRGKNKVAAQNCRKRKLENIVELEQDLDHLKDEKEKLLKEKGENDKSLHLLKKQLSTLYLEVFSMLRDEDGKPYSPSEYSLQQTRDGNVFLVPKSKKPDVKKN

As to `O=C(NC(=O)c1c(F)cccc1F)Nc1ccc(OC(F)(F)C(F)OC(F)(F)F)c(Cl)c1` (stereo unspecified), the outcome in experiment [1], in [2], in experiment [3], in [4], in experiment [5] and in experiment [6] was inactive. Moreover, the molecule was classed as inactive in [7], in experiment [8], in experiment [9], in experiment [10], in experiment [11] and in experiment [12]. Also, the molecule was called inactive in experiment [13], in experiment [14], in [15], in experiment [16] and in [17].
Take `ClC1C(Cl)C(Cl)C(Cl)C(Cl)C1Cl` (stereo unspecified): the result in experiment [1], in experiment [2], in experiment [3], in [4], in experiment [5] and in [6] was inactive. The result in experiment [7], in [8], in experiment [9], in experiment [10], in [11] and in [12] was inactive. The molecule was called inactive in experiment [13], in experiment [14], in experiment [15], in [16] and in experiment [17].
With `CC1(C)C(C=C(Cl)Cl)C1C(=O)OC(C#N)c1ccc(F)c(Oc2ccccc2)c1` (stereo unspecified), the molecule was called inactive in [1], in experiment [2], in experiment [3], in experiment [18], in experiment [4] and in [5]. In addition, the outcome in experiment [6], in experiment [7], in [8], in experiment [9], in [10] and in experiment [11] was inactive. In addition, the molecule was classed as inactive in experiment [12], in [13], in experiment [14], in [16] and in [17]. The AC50 in experiment [19] and in experiment [15] was 50 µM (active) each time.
On to `O=S(=O)(O)C(F)(F)C(F)(F)C(F)(F)C(F)(F)C(F)(F)C(F)(F)C(F)(F)C(F)(F)F`, for which the AC50 was 82.9 µM (active) and 90 µM (active) in experiment [1]; 33.1 µM (active) and 32.8 µM (active) and 62.9 µM (active) in experiment [3]; 76 µM (active) and 50 µM (active) and 48 µM (active) in experiment [4]; 61.1 µM (active) in experiment [5]; 82.5 µM (active) and 84.5 µM (active) and 48 µM (active) in experiment [6]; 87.5 µM (active) and 83.7 µM (active) in [7]. Besides, the AC50 in experiment [8] was 50 µM (active) [middle of 4 runs]; in experiment [11], 50 µM (active); in [13], 90.2 µM (active) and 89.8 µM (active) and 83.1 µM (active); in experiment [15], 58 µM (active); in experiment [16], 9.92 µM (active). Also, the molecule was classed as inactive in [1], in experiment [2], in [3], in experiment [4], in experiment [5] and in experiment [6]. The result in experiment [7], in experiment [9], in [11], in [12], in [13] and in experiment [14] was inactive. Further, the outcome in [15], in experiment [16] and in [17] was inactive.
For the molecule `CC(C)OC(=O)Nc1cccc(Cl)c1`, the outcome in [1], in [2], in [3], in [4], in experiment [5] and in [6] was inactive. In addition, the molecule was classed as inactive in experiment [7], in experiment [8], in experiment [9], in experiment [10], in experiment [11] and in experiment [12]. In addition, the molecule was called inactive in experiment [13], in [14], in [15], in experiment [16] and in [17].
